Screening results deposited in PubChem BioAssay by National Center for Advancing Translational Sciences (NCATS).
HepG2 viability = kills HepG2 cells in TGF-b inhibitor counter-screen | Potency, µM (doses to about 46.1 µM), for inactives: top-dose activity change, negative = cytotoxicity, most hits filed as cytotoxic | HepG2 CAGA-GFP viability, ATP luminescence, 18 h | hit rate 0.76% among 410,000 | AID 588856; note: potency is the fitted concentration of half-maximal effect
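CellTiter-Glo luminescence gave cytotoxicity after 18 hours at 37 degrees C. The cells were HepG2 CAGA-GFP in 1% FBS DMEM, stimulated with 500 pg/mL TGF-beta after compound addition. %Activity was normalised to no-cell wells (complete cell-killing) and DMSO (no toxicity), and curves were fitted and classified.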
IL-1B inflam inh = blocks inflammasome-driven IL-1 beta release. THP-1 LPS/ATP IL-1B secretion, AlphaLISA, 16 h; hits give low values. activity change, % at 57.5 µM. hit rate 4.7% among 360,000. AID 743279; in the data active = activity change below about -50%; inconclusive = mostly about -30% to -49%; note: % is set by controls: 0 for no effect and ±100 for the full control effect
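THP-1 cells pretreated 1 hr with compounds (up to 57.5 uM final), then stimulated with LPS (250 ng/mL final) plus ATP (1.25 mM final); secreted IL-1B measured by AlphaLISA after 16 hr, decreased signal indicating inhibition.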
HT1080NT lethal = kills 2HG-producing HT-1080-NT fibrosarcoma cells. hit rate 1.6% among 360,000. Potency, µM (highest dose often 46.1 µM), inactives show at the top dose activity, negative = less viability, most hits filed as cytotoxic. HT-1080-NT fibrosarcoma viability, CellTiter-Glo ATP luminescence, 48 h;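 note: NT is the 2HG producing partner of a matched IDH1 knockdown line; potency is the fitted concentration of half-maximal effect; 0% = DMSO-treated cells and -100% = media-only wells without cells; nearly all actives have a fitted effect of over 55% in size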
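Toxicity toward the 2HG-producing NT line was scored as %Activity, normalised to DMSO and no-cell wells, from CellTiter-Glo luminescence after 48 hours' treatment.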
HT1080 IDH1KD tx = HT-1080 IDH1 knockdown cell toxicity (counter line). HT-1080 IDH1 knockdown viability, ATP luminescence, 48 h. Potency, µM (titrated, usually from 46.1 µM), for the others: top-dose activity, negative = toxicity, actives largely listed as cytotoxic. hit rate 2% among 360,000;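 note: potency is the fitted concentration of half-maximal effect; 0% = DMSO wells and -100% = cell-free medium wells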
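Luminescent ATP read-out (CellTiter-Glo, 10 min at room temperature) after 48 h compound exposure at 37 °C gave viability of IDH1-knockdown HT-1080 cells. Activity was normalised to DMSO and cell-free wells, then fitted as concentration-response curves.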
Giardia killer = Giardia lamblia killing. Giardia lamblia trophozoite viability. activity change, % at 7.66 µM, hits read low. hit rate 0.15% among 340,000. AID 540267; in the data active = activity change below about -80%; inconclusive = between about -30% and that limit;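 note: parasites exposed to compound for two days anaerobically before the ATP read; % is set by controls: 0 for no effect and ±100 for the full control effect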
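ATP-content bioluminescence gauges trophozoite survival. Cells (100/well) receive compound and incubate anaerobically for 48 hrs at 37 deg C; detection reagent follows for 15-30 min at room temperature.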
TGFb SMAD3 inh = blocks TGF-b signaling | AID 588855 | Potency, µM (top dose mostly 46.1 µM), for the others: at the highest dose activity, negative = inhibition, most hits filed as inhibitors | hit rate 1.2% among 410,000 | HepG2 CAGA-GFP TGF-b/SMAD3 reporter, GFP fluorescence, 18 h; TGF-beta stimulated, 500 pg/mL final; note: potency is the fitted concentration of half-maximal effect; % is set by controls: 0 for no effect and ±100 for the full control effect; nearly all actives have a fitted effect of over 65% in size
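Using HEPG2 CAGA-GFP reporter cells at 1000 cells/well, we pinned test compounds, stimulated with recombinant TGF-beta (500 pg/mL final) and measured total well GFP after 18 h.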
* = called active by the depositor; ? = inconclusive; . = no result given; [ ] = another dose, or the depositor's remark. Only some compounds are listed: those with a hit (about 6.5% of all), similar ones and a draw of the others. Unless noted, calls come from the whole dose curve; as a rule, active = well fitted curve in the direction sought with a large enough effect; inconclusive = small, poorly fitted or top-dose-only effect, or another doubt; inactive = no such curve, though single readings can be large; an effect the other way counts as inactive or inconclusive.

SMILES	HepG2 viability	IL-1B inflam inh	HT1080NT lethal	HT1080 IDH1KD tx	Giardia killer	TGFb SMAD3 inh
Cc1ccc(O)c(Cc2cc(C)cc(Cc3cc(C)ccc3O)c2O)c1	-89%	-2	-18%	?	.	22µM*
COc1ccc(C(=O)N(C)Cc2ccc(C)o2)cc1OC1CCN(C(C)=O)CC1	2%	-9	17%	0%	1	0%
COc1ccc(NC(=O)/C(Cl)=C(/Cl)S(=O)Cc2ccccc2Cl)cn1 (configuration not stated)	11µM*	-107*	1.3µM*	16µM*	-12	3.5µM*
COc1cc2ccccc2cc1C(=O)N/N=C/c1cccs1	3%	33	?	4.1µM*	.	-16%
O=C(c1ccc(Cl)c(S(=O)(=O)N2CCCCCC2)c1)N1CCN(c2ccccc2O)CC1	-2%	-68*	-23%	-28%	-2	?
Cc1cccc(N2C(=O)CC(Sc3nc(C)cc(C)n3)C2=O)c1 (configuration not stated)	-1%	26	14%	3%	-3	-11%
O=S(=O)(Nc1cccc(-c2nc3cccnc3s2)c1)c1ccc2c(c1)CCCC2	10µM*	5	2%	-8%	-5	13µM*
O=C(NCCN1CCOCC1)c1cnn2c(-c3ccccc3)cc(-c3ccccc3)nc12	-19%	-55*	?	?	15	-1%
O=c1cc(CN2CCN(c3ccccc3F)CC2)c2cc3c(cc2o1)CCCC3	18µM*	0	4%	18%	-2	?
CC(=O)N1CCC(N2CCN(c3ccccc3F)CC2)CC1	21%	-6	0%	-17%	-12	-6%
CN(C(=O)c1ccccc1NC(=O)C(F)(F)F)c1ccccc1	-7%	0	-2%[9.24 µM]	-6%	-2	13%
CSc1ccc(NC(=O)Nc2cccn(Cc3ccccc3F)c2=O)cc1	-3%	-68*	-1%	-24%	12	?
Cc1ccc(-c2cnc3cccnn23)cc1F	-2%	11	-2%	0%	.	10%
Cc1cc(S(=O)(=O)NC(C)C)ccc1OCC(=O)Nc1ccc2c(c1)OCCO2	-17%	0	11%	8%	-3	0%
Cc1cc(N)c2cc(NC(=O)/C=C/c3ccccc3Cl)ccc2n1	7.1µM*	-65*	?	?	-17	7.1µM*
O=C(NCCC(F)(F)F)C1Cc2c(-c3cccc(F)c3)ccnc2O1 (configuration not stated)	0%	-9	4%	27%	.	10%
O=C(C[n+]1cccc(CNC(=O)c2ccc(OC(F)F)cc2)c1)Nc1cccc(C(F)(F)F)c1	0%	-71*	-22%	-27%	-3	?
COc1ccc(-c2cc(C(C)=O)c(C)n2CCC(=O)NC2CCCCC2)cc1	-10%	.	.	.	.	-24%
CCCS(=O)(=O)NC(=O)C1(C)CCCN(C(=O)c2cc(OC)ccc2Br)C1 (configuration not stated)	1%	38	10%	1%	.	0%
COc1ccc(OCC(O)CNC(C)c2ccccc2)cc1 (configuration not stated)	-30%	-12	-25%	-23%	-9	-7%
Cc1ccc(CSc2nnc(SCC(=O)N/N=C/c3ccc(C(=O)O)cc3)s2)cc1	5%	7	11%	-3%	-24	-14%
O=C(CSc1nc2ccc(Cl)cc2[nH]1)NCCc1ccc(Cl)cc1	-1%	-17	?	-25%	-3	?
c1ccc(CCNc2nc(-c3ccccn3)nc3ccccc23)cc1	-11%	-101*	-27%	?	-17	?
O=C(C1CCN(Cc2nc(-c3ccc(Cl)cc3)no2)CC1)N1CCOCC1	7%	62	-3%	-1%	13	11%
CN(C)S(=O)(=O)c1cccc(NC(=O)c2c[nH]c3ccccc23)c1	4%	27	-24%	-27%	5	-3%
CC(=O)N(C)c1ccc(NC(=O)/C=C/c2ccccc2Cl)cc1	-15%	-4	-16%	-17%	-2	4%
Cc1nc(N2CCCCC2)sc1C(=O)c1ccc(SCCO)c([N+](=O)[O-])c1	-6%	-54*	-12%	-18%	-12	0%
